Laboratory results from paper PMC5540273 (PLoS ONE, 2017).

What follows are compounds tested on DAPK3. Conditions: concentration: 1 μM, replicates: in singlicate; n = 1.
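Further: KINOMEscan kinase panel screen.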

Row | SMILES | %Inh [%]
1 | COc1ccc(NC(=O)Nc2ccc(C)c(-c3ccc(C(=O)Nc4ccncc4)cc3)c2)cc1 [GSK1398475] | 3
2 | Clc1ccc(-c2cc(-c3c[nH]nc3-c3ccccn3)ccn2)cc1 [GW681251] | 30
3 | CC(C)(C)OC(=O)NC1CCCN(c2cc(-c3ccc4c(N)n[nH]c4c3)nc(N)n2)C1 (stereo not drawn) [GSK2286096] | 12
4 | CSc1ccc(NC2=C(c3ccccc3Cl)C(=O)NC2=O)cc1 [SB-342411] | 11
5 | COC(=O)c1cccc(NC(=O)NCCNc2ccnc(Nc3ccc(F)cc3)n2)c1 [GSK1379883] | 13
6 | Fc1cccc(COc2ccc(Nc3ncnc4sc(-c5ccc[nH]5)cc34)cc2Cl)c1 [GW707818] | 22
7 | c1ccc(-c2ccc3c(-c4ccnc(Nc5ccc6c(c5)OCCO6)n4)cnn3n2)cc1 [GW818941] | 0
8 | Fc1cccc(COc2ccc(Nc3ncnc4cc[nH]c34)cc2Cl)c1 | 22
9 | COc1cc2c(Nc3cccc(NC(=O)c4ccccc4)c3)ncnc2cc1OCCCN1CCOCC1 [GSK223810] | 28
10 | COc1ccc(NC(=O)c2ccc(-c3cc(-c4nnc(C)o4)ccc3C)cc2)cc1 [GW595885] | 13
11 | Cl.Fc1ccccc1COc1ccc(Nc2ncnc3ccc(-c4nnc(C(F)(F)F)o4)cc23)cc1Cl [GW424170] | 5
12 | CNc1nccc(-c2c(-c3ccc(F)cc3)ncn2CCCN2CCOCC2)n1 [SB-222516] | 15
13 | Cc1cc(N2CCC(NS(=O)(=O)c3ccc(F)cc3)CC2)nc(Nc2cccc(C#N)c2)n1.O=C(O)C(F)(F)F [GSK1653537] | 2
14 | Cn1ccc2ncnc(Oc3ccc(NC(=O)Nc4cccnc4)c(Cl)c3)c21 | 0
15 | O=C(c1ccc(-c2cc(-c3c[nH]nc3-c3ccccn3)ccn2)cc1)N1CCCC1 [GW792479] | 85
16 | Nc1nc(-c2ccc3c(N)n[nH]c3c2)cc(N2CCC[C@@H](C(=O)Nc3ccccc3)C2)n1.O=C(O)C(F)(F)F.O=C(O)C(F)(F)F [GSK2288359] | 0
17 | Cl.Cl.c1ccc(-c2cc3ccncc3cc2OC2CCNCC2)cc1 [GSK1122999] | 98.8
18 | Fc1ccc(-c2ncn(CCCNCc3ccccc3)c2-c2ccncc2)cc1 | 16

Row | SMILES | %Inh [%]
19 | CCn1c(-c2ccncc2)nc2cnccc21 [SB-735216] | 0
20 | C[C@H]1CC[C@@H](C(=O)Nc2ccccc2)CN1c1cc(-c2ccc3c(N)n[nH]c3c2)nc(N)n1 [GSK2283293] | 0
21 | NC(=O)c1sc(-n2cnc3ccccc32)cc1OCc1ccccc1F [GSK1024306] | 0
22 | Cl.Cn1ccc(-c2cccc(Nc3ccnc4cc(-c5nccs5)ccc34)c2)n1 [GW525701] | 2
23 | FC(F)(F)c1cc(Nc2nccc(-c3c(-c4ccc(Cl)cc4)nn4ncccc34)n2)ccc1Cl [GW829351] | 12
24 | N#Cc1ccc(Oc2ccc(Nc3ncnc4cc[nH]c34)cc2Cl)cc1 | 15
25 | OCCOCCn1ccc2ncnc(Nc3ccc(Oc4cccc(Cl)c4)c(Cl)c3)c21 | 0
26 | Fc1cccc(COc2ccc(Nc3ncnc4nn5ccccc5c34)cc2Cl)c1 [GW689066] | 7
27 | Nc1nc(-c2ccccn2)c(-c2ccnc3ccccc23)s1 [GW548057] | 31
28 | CCCc1ccc(S(=O)(=O)NC2CCN(c3ccnc(Nc4ccc(OC)cc4)n3)C2)cc1 (stereo not drawn) [GSK1379737] | 14
29 | Cc1ccc(O)cc1Nc1cc(C(F)(F)F)nc2ccc(-c3ccncc3)cc12 [GW630823] | 11
30 | CNc1nccc(-c2c(-c3ccc(F)cc3)ncn2C2CCN(C)CC2)n1 [SB-222903] | 25
31 | Nc1nc(-c2cccnc2)c(-c2ccnc3ccccc23)s1 [GW684083] | 0
32 | O=C(Nc1ccccc1)Nc1ccc(Oc2ccc3nccn3n2)cc1 | 0
33 | CC(C)(C)c1ccc(-n2cnc3c(N)ncnc32)cc1 [SKF-97263] | 0
34 | Cc1ccc(NC(=O)c2cccc(C#N)c2)cc1-c1ccc(C(=O)Nc2ccncc2)cc1 [GSK1398463] | 6
35 | Cc1ccc(C)c(NC(=O)NCCNc2ccnc(Nc3ccc(F)cc3)n2)c1 [GSK1379878] | 11
36 | Nc1nccc2scc(-c3ccc4c(c3)CCN4C(=O)Cc3cc(F)ccc3F)c12 [GSK2587663] | 7
